The nature of experiment [1]: Cell Viability - LYMP2-020 (AID 986).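 Further: series mostly up to about 92 µM; cells exposed to compound for 24 h at 37 °C; plate controls were DMSO only for no effect and tetraoctylammonium bromide at 92 µM for full effect; nearly all actives have a fitted effect of over 55% in size.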 In a few lines: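 Acute cytotoxicity in a human lymphoblastoid line is scored as a concentration-dependent fall in cellular ATP after 24 hr at 37 C in complete medium. The positive control is tetraoctylammonium bromide, and potency is given as Hill-fit AC50.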
The nature of experiment [2]: Cell Viability - LYMP2-024 (AID 988).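 Further: cells exposed to compound for 24 hr at 37 °C; plate controls were DMSO only for no effect and 92 µM tetraoctylammonium bromide for full effect; nearly all actives have a fitted effect of over 60% in size.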 The method, boiled down:
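Acute toxicity is measured as concentration-dependent loss of intracellular ATP in a human lymphoblastoid line treated 24 hours at 37 C. Luciferase luminescence quantifies ATP; AC50 values come from standard Hill-equation modelling.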

Experiment [3] in a line: Cell Viability - LYMP2-026 (AID 989).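 Further: cells exposed to compound for 24 h at 37 °C; on the % scale 0 is the no-effect control and ±100 the full control effect; nearly all actives have a fitted effect of over 50% in size.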 The method, boiled down:
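Concentration-dependent loss of intracellular ATP in human lymphoblastoid cells after 24 hr at 37 C, quantified by luciferase luminescence. AC50 derived from standard Hill equation.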

Experiment [4] is described as follows: Cell Viability - LYMP1-002 - Assay at 24 hr (AID 993). Further: on the % scale 0 is the no-effect control and ±100 the full control effect. In a few lines:
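qHTS, LYMP1-002 lymphoblastoid, 24 h cpd, 37 C, CellTiter-Glo ATP luminescence; AC50 via Hill eq.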

Experiment [5] in a line: Cell Viability - LYMP1-002 - Assay at 40 hr (AID 994).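 Further: 0% = DMSO only and full inhibition = 92 µM tetraoctylammonium bromide; nearly all actives have a fitted effect of over 60% in size.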 The method, boiled down: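 Viability in the human lymphoblastoid line was measured as intracellular ATP via CellTiter-Glo after 40 hr compound exposure. Tetraoctylammonium bromide served as positive control.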
Experiment [6] in a line: qHTS Assay for Identification of Small Molecule Inducers of Hypoxia Response (AID 2120; active means well fitted curve in the direction sought with a large enough effect in the signal ratio, with a control signal flat, not every such curve was filed as active; the % refers to the signal ratio; further: 0% is about no effect). In a few lines: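 Induction of beta-lactamase reporter activity was measured in CellSensor HRE-bla ME-180 cells after 17 h compound treatment at 37 degrees C, using CCF4 substrate and the 460nm/530nm emission ratio to derive AC50 values.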
For experiment [7], the target named is Estrogen receptor (Homo sapiens) (UniProt P03372). Briefly: qHTS assay for small molecule antagonists of estrogen receptor alpha signaling (AID 588513; active means well fitted curve in the direction sought with a large enough effect in the signal ratio, with a control signal flat, not every such curve was filed as active; the % refers to the signal ratio; further: on the % scale 0 is the no-effect control and ±100 the full control effect). In a few lines: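 Fluorescence from CCF4 substrate after 2 h at room temperature gave reporter activity; cells had been exposed to compound and 0.5nM 17-beta-estradiol for 18 h at 37 C. Hill-equation fitting yielded IC50 and maximal response.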
For orientation: In qHTS, concentration-response curves come from the screen itself.

Experiment [8] has the same target. Briefly: qHTS assay for small molecule agonists of estrogen receptor alpha signaling (AID 588514; calls by dose curve;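 further: 0% = vehicle only and 100% = reference agonist; nearly all actives have a fitted effect of over 70% in size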). The method, boiled down:
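Reporter-gene assay. […] controls beta-lactamase in HEK 293 GripTite cells; after 18 hrs with compound, CCF4 substrate is added for 2 hrs and fluorescence is read.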

The target of experiment [9] is Glucocorticoid receptor (Homo sapiens) (UniProt P04150). Briefly: qHTS assay for small molecule agonists of glucocorticoid receptor signaling (AID 588532; active means well fitted curve in the direction sought with a large enough effect in the signal ratio, with a control signal flat; the % refers to the signal ratio;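 further: 100% = dexamethasone at 0.1 µM and 0% = DMSO only wells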). To be noted: HeLa MMTV-bla, beta-lactamase ratio, agonist, 18 h; stronger effect = higher value; percent of dexamethasone control, DMSO zero. The method, boiled down: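 HeLa GRE-bla reporter cells; 18 h compound exposure at 37 C; 2 h CCF4 loading at room temperature; fluorescence at 460 and 530 nm; EC50 by Hill equation.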

In experiment [10] the target is Peroxisome proliferator-activated receptor gamma (Homo sapiens) (UniProt P37231). Briefly: qHTS assay for small molecule agonists of peroxisome proliferator-activated receptor gamma signaling (AID 588536; active means well fitted curve in the direction sought with a large enough effect in the signal ratio, with a control signal flat, not every such curve was filed as active; the % refers to the signal ratio;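 further: 0% = DMSO basal wells and 100% = rosiglitazone at 2 µM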). The method, boiled down:
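Ratiometric blue/green fluorescence (405 nm excitation; 460 and 530 nm emission) from CCF4-loaded HEK293 reporter cells serves as signal. Exposure to test compounds lasts 16 h at 37 C in medium containing 1% charcoal/dextran-treated serum.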

Experiment [11] is described as follows: Cell Viability - LYMP2-022 (AID 987).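 Further: cells exposed to compound for 24 hr; 0% = DMSO alone and full effect = tetraoctylammonium bromide at 92 µM; nearly all actives have a fitted effect of over 55% in size.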 The method, boiled down:
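Acute toxicity in a human lymphoblastoid line is scored as decreased intracellular ATP after 24 hr compound treatment at 37 C. ATP is measured by CellTiter-Glo luminescence; curves are fitted with the Hill equation to give AC50.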

Experiment [12] concerns the target Glucocorticoid receptor (Homo sapiens) (UniProt P04150). Briefly: qHTS assay for small molecule antagonists of glucocorticoid receptor signaling (AID 588533; active means well fitted inhibition curve with a large enough effect in the signal ratio, with a control signal flat, not every such curve was filed as active; the % refers to the signal ratio; further: on the % scale 0 is the no-effect control and ±100 the full control effect). The method, boiled down:
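Antagonist-mode qHTS: compound titrations added to GRE-bla HeLa cells, then dexamethasone 2 nM final; 18 h, 37 C. CCF4 FRET fluorescence normalized to dexamethasone and DMSO; IC50 from Hill fit.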

Experiment [13] is described as follows: qHTS assay for small molecule antagonists of peroxisome proliferator-activated receptor delta signaling (AID 588535; active means well fitted inhibition curve with a large enough effect in the signal ratio, with a control signal flat, not every such curve was filed as active; the % refers to the signal ratio;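 on max response: cells co-treated with a PPAR-delta agonist as stimulator during compound exposure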). To be noted: HEK293T PPARd-UAS-bla, beta-lactamase FRET ratio, 18 h; 460 nm channel. In a few lines: (§1)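 Cells were seeded at 4000 per well in assay medium containing 2% charcoal/dextran FBS and held 5 hrs at 37 C. Compounds were then added for 18 hrs. CCF4 substrate was applied for 2 hrs at room temperature before fluorescence reading.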

Experiment [14] deals with Peroxisome proliferator-activated receptor delta (Homo sapiens) (UniProt Q03181). The experiment is described as above. The method, boiled down:
as §1

In experiment [15] the target is Vitamin D3 receptor (Homo sapiens) (UniProt P11473). Briefly: qHTS assay for small molecule antagonists of vitamin D receptor signaling (AID 588541; calls by dose curve;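 further: receptor activated by calcitriol during compound treatment; series mostly up to about 77 µM; on the % scale 0 is the no-effect control and ±100 the full control effect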). The method, boiled down: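 VDR-UAS-bla HEK293T cells in 2% charcoal-stripped FBS were stimulated with 1-alpha,25-dihydroxyvitamin D3 (3 nM final) plus compound for 16 h at 37 C. The beta-lactamase CCF4 readout was normalized to 50 nM agonist and DMSO, and Hill fits gave IC50.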

Experiment [16] has the same target. Briefly: qHTS assay for small molecule agonists of vitamin D receptor signaling (AID 588543; calls by dose curve;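 further: 0% = DMSO basal and 100% = reference agonist control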). The method, boiled down: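 Reporter cells (HEK293T, VDR-UAS-bla) were seeded in medium with 2% charcoal-stripped serum and incubated 5 h, then compounds in concentration series were added for 16 h at 37 °C. Stimulation was scaled between DMSO basal and 50 nM 1α,25-dihydroxyvitamin D3.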

The target in experiment [17] is Peroxisome proliferator-activated receptor gamma (Homo sapiens) (UniProt P37231). Nature of the experiment: qHTS assay for small molecule antagonists of peroxisome proliferator-activated receptor gamma signaling (AID 588537; active means well fitted inhibition curve with a large enough effect in the signal ratio, with a control signal flat, not every such curve was filed as active; the % refers to the signal ratio;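 further: reporter cells co-stimulated with 50 nM rosiglitazone agonist during compound treatment; % of control where 0% means no effect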). The method, boiled down:
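Step one: plate 3000 HEK293 UAS-bla cells per well in medium with 1% stripped serum and hold 6-6.5 h at 37 C. Step two: add compound and 50 nM agonist for 16 h. Step three: CCF4 loading, fluorescence read.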

Structures are written as SMILES. Values joined by “and” are separate entries in the source; they are usually repeats but may differ in a detail not shown here. Equal entries are not always repeated. Records with an inconclusive call do not appear. Active and inactive are the calls of the source. Unless noted, the call rests on the fitted dose curve; in most records, active means well fitted cell-killing curve with a large enough effect; inconclusive means small, poorly fitted or top-dose-only effect; inactive means flat fitted curve, though single readings scatter.

Chain of Vitamin D3 receptor (Homo sapiens) (P11473 whole entry, looked up): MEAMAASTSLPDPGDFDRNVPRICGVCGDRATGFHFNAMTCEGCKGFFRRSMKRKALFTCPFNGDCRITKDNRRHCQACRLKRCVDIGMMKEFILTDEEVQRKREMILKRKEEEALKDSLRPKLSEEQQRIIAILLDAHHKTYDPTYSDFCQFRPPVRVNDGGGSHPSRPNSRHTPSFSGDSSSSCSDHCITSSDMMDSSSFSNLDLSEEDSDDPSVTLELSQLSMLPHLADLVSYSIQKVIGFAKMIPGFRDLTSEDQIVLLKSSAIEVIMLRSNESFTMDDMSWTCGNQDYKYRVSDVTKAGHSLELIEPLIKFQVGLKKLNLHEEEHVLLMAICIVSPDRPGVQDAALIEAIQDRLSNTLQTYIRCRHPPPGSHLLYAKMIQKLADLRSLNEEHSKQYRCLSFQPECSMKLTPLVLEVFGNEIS
Chain of Estrogen receptor (Homo sapiens) (P03372 whole entry, looked up): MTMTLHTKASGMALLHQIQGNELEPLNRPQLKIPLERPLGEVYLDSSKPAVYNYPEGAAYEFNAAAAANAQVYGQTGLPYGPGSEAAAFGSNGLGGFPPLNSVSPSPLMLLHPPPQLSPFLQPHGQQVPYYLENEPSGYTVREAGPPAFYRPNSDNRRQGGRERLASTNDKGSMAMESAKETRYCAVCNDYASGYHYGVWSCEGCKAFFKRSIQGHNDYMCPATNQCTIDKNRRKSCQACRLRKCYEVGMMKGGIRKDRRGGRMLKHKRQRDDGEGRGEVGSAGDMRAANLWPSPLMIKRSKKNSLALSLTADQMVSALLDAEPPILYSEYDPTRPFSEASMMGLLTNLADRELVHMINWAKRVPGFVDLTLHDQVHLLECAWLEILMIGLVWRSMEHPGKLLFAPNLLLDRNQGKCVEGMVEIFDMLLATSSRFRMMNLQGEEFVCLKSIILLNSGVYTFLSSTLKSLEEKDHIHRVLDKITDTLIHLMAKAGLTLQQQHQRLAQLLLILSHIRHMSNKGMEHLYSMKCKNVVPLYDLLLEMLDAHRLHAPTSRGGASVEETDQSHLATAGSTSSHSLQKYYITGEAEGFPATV
Chain of Glucocorticoid receptor (Homo sapiens) (P04150 whole entry, looked up): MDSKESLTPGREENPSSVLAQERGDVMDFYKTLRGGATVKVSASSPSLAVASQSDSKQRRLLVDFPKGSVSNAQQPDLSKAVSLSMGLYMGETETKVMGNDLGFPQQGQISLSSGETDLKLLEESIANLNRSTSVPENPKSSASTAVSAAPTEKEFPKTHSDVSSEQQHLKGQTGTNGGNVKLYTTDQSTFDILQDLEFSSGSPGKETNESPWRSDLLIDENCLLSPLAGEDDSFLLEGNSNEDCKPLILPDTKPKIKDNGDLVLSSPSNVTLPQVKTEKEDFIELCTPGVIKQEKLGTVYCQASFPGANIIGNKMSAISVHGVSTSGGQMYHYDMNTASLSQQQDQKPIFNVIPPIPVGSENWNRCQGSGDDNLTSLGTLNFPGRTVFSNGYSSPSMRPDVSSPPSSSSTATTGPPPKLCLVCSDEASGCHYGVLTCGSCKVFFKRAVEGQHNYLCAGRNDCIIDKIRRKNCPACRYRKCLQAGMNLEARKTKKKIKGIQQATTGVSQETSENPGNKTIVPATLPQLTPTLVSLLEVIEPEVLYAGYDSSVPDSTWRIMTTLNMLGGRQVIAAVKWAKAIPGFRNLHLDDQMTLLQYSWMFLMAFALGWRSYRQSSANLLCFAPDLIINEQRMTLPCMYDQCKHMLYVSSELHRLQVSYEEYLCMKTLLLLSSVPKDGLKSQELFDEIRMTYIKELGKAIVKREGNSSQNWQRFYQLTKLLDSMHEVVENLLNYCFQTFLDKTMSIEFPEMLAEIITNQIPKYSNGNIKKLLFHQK
Chain of Peroxisome proliferator-activated receptor delta (Homo sapiens) (Q03181 whole entry, looked up): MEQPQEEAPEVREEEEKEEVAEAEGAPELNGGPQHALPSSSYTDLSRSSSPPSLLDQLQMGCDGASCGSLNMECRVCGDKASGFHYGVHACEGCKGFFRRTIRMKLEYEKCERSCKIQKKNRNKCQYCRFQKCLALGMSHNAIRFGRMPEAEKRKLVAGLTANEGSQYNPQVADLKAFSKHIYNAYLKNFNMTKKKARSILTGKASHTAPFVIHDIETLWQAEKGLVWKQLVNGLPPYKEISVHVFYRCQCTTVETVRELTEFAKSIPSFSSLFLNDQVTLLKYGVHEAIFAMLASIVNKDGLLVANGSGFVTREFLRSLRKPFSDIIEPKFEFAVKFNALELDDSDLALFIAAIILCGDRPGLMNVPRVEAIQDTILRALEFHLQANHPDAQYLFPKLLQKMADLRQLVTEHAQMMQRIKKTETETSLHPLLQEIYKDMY
Chain of Peroxisome proliferator-activated receptor gamma (Homo sapiens) (P37231 whole entry, looked up): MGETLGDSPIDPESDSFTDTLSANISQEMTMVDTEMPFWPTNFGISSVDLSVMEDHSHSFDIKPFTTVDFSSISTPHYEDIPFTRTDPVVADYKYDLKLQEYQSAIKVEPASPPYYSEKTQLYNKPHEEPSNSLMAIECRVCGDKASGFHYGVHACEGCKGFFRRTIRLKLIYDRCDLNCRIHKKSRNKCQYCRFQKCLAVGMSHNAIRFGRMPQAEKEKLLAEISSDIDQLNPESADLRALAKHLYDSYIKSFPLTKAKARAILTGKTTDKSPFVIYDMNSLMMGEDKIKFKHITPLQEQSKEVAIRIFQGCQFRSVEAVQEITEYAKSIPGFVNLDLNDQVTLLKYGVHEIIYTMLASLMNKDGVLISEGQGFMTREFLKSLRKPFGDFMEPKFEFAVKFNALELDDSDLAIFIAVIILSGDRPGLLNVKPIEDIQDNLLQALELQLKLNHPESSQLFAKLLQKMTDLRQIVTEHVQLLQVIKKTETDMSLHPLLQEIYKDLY

As to `O=Cc1ccc(C(=O)O)cc1`, the Potency entry in experiment [1], in experiment [2], in experiment [4], in [5] and in experiment [8] was “inactive” each time. Moreover, the call in [3], in experiment [6], in experiment [7] and in experiment [10] was inactive. Also, in experiment [9], the activation was 3.49% (inactive).
Consider `CC(C)=CCl`, for which the Potency result in experiment [1], in experiment [11], in experiment [2], in experiment [4], in [5] and in experiment [8] was “inactive” throughout. Besides, the Potency entry in [14] was “inactive”. Besides, the outcome in experiment [3], in experiment [6], in experiment [7], in experiment [12], in experiment [15] and in experiment [16] was inactive. Further, the activation in [9] is 2.68% (inactive). Besides, the max response in experiment [13] stood at 6.55%.
Consider `CC(C)=CCC/C(C)=C/C=O`, for which the Potency entry in experiment [1], in experiment [11], in experiment [2], in experiment [4], in [5] and in experiment [8] was “inactive” each time. In experiment [14], the Potency result was “inactive”. Moreover, the call in [3], in experiment [6], in [7], in experiment [12], in experiment [15] and in experiment [16] was inactive. In addition, in experiment [9], the activation is -2.98% (inactive) and -2.55% (inactive). Also, in [13], the max response was -1.69% and 16.6%.
Turning to `O=C(O[C@@H](C(=O)O)[C@@H](OC(=O)c1ccccc1)C(=O)O)c1ccccc1`, the Potency result in experiment [1], in experiment [11], in experiment [2], in experiment [4], in experiment [5] and in [8] was “inactive” each time. Also, the Potency result in experiment [14] is “inactive”. Moreover, the call in experiment [3], in [6], in experiment [7], in experiment [10] and in [17] was inactive. The activation in experiment [9] was -3.12% (inactive). The max response in experiment [13] was -10.6%.
Take `O=Cc1c(Cl)cccc1Cl`: the Potency entry in experiment [1], in [11], in experiment [2], in experiment [5], in [8] and in experiment [14] was “inactive” throughout. Besides, the result in experiment [3], in experiment [6], in experiment [7], in experiment [10], in [17] and in experiment [15] was inactive. Besides, in experiment [16], the result was inactive. In addition, the max response in experiment [13] is -29.6%.
`Nc1cccc(O)c1`: the Potency result in experiment [1], in experiment [11], in [2], in [4], in experiment [5] and in [8] was “inactive” throughout. Besides, the Potency result in experiment [14] was “inactive”. Also, the result in experiment [3], in [6], in [7], in experiment [10], in [15] and in experiment [16] was inactive. In addition, the activation in experiment [9] was -1.32% (inactive). Also, in experiment [13], the max response turned out to be 11.9%.
Regarding `CC(CCl)OC(C)CCl` (stereo not given), the Potency entry in experiment [1], in experiment [11], in [2], in experiment [4], in experiment [5] and in [8] was “inactive” throughout. The Potency result in [14] is “inactive”. In addition, the outcome in experiment [3], in experiment [6], in experiment [7] and in experiment [12] was inactive. Also, in experiment [9], the activation was 1.48% (inactive). In [13], the max response was determined as 6.69%.
As for `NC(=O)CCCCC(N)=O`, the Potency result in experiment [1], in experiment [11], in experiment [2], in experiment [5] and in experiment [8] was “inactive” in each case. Besides, the molecule was called inactive in experiment [3], in experiment [6], in [7], in experiment [12], in experiment [10] and in [17]. The molecule was called inactive in [15] and in [16]. Further, the activation in experiment [9] is -2.82% (inactive).
As to `Nc1cc([N+](=O)[O-])ccc1C(=O)O`, the Potency entry in [1], in experiment [2], in experiment [4], in experiment [5], in experiment [8] and in experiment [14] was “inactive” throughout. Besides, the outcome in experiment [3], in experiment [6], in experiment [7], in experiment [10], in experiment [17] and in experiment [15] was inactive. Moreover, the molecule was called inactive in experiment [16]. The max response in experiment [13] was -33% and 11%.
Consider `CCCCC(=O)N(C)C`, for which the Potency result in experiment [1], in [11], in [2], in experiment [4], in experiment [5] and in [8] was “inactive” each time. For the same molecule, the call in experiment [3], in experiment [6], in experiment [7], in experiment [12], in experiment [10] and in [15] was inactive. The molecule was classed as inactive in experiment [16]. Further, the activation in experiment [9] is -1.2% (inactive). In addition, the max response in experiment [13] was -15%.
On to `C=CCCCC`, for which the Potency result in experiment [1], in experiment [11], in experiment [2], in [4], in experiment [5] and in [8] was “inactive” each time. Also, in experiment [14], the Potency entry is “inactive”. For the same molecule, the molecule was called inactive in [3], in experiment [6], in experiment [7], in experiment [12], in experiment [10] and in [17]. Besides, the call in experiment [15] and in experiment [16] was inactive. The max response in experiment [13] amounted to 22.6%.
